Shown are actives, neighbours in structure and some others; about 3% of the full set was active somewhere.
SNCA viab count: reduces viability of HEK-293 SNCA reporter cells; AID 1671193; HEK-293-SNCA-luc viability, GF-AFC fluorescence, 24 h; 150,000 tested, 0.12% active; Potency, µM (titrated, usually from 57.1 µM), without a hit: top-dose activity change, negative = cytotoxicity, actives largely listed as cytotoxic;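 note: potency is the fitted concentration of half-maximal effect; 0% = DMSO-treated cells and -100% = medium-only wells without cells; nearly all actives have a fitted effect of over 30% in size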
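HEK-293-SNCA-luc cells (1500/well) plated 24 h, then exposed 24 h to a dilution series; GF-AFC added 30 min at 37C, fluorescence 405/540 nm; normalised to medium-only and DMSO wells, Hill fit.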
IP6K1 inh: blocks human inositol hexakisphosphate kinase 1. IP6K1 kinase, ADP-Glo luminescence, 2 h; stronger effect = lower value. activity change, % (series mostly up to about 58 µM). 140,000 tested, 0.81% active; in the data active = activity change below about -25%; note: % is set by controls: 0 for no effect and ±100 for the full control effect
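ADP-Glo luminescence measures ADP made by human IP6K1 during a 2 h RT reaction with ATP/IP6 (mix at 1.3 mM/130 uM); top library doses 57.5 and 19.1 uM final.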
KDM5B inhibitor: inhibitors of human KDM5B histone demethylase | Q9UGL1 | KDM5B demethylase, FDH-coupled NADH fluorescence (FDH is formaldehyde dehydrogenase) | Potency, µM (top dose mostly 57.7 µM), hits mostly inhibitors | 220,000 tested, 2.6% active | AID 1347165; note: potency is the fitted concentration of half-maximal effect; 0% is about no effect; nearly all actives have a fitted effect of over 70% in size
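Measured: NADH fluorescence change, 30 min, RT. System: KDM5BΔAP 200 nM final, H3K4me3 peptide, α-KG, Fe(II), ascorbate, NAD⁺ plus FDH, pH 7.5 HEPES. Compounds: titrated, 10 min pre-incubation with enzyme.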
SNCA expr inh: reduces expression of the alpha-synuclein gene | HEK-293 SNCA-luciferase knock-in, luminescence, 24 h | Potency, µM (doses to about 57.2 µM), without a hit: at the highest dose activity change, negative = inhibition, actives largely listed as inhibitors | 140,000 tested, 0.17% active | AID 1671194;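 note: potency is the fitted concentration of half-maximal effect; plate controls were DMSO cells for no effect and cell-free wells for full effect; nearly all actives have a fitted effect of over 45% in size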
Starred values were filed as active, the others as inactive; i = inactive; ? = inconclusive; . = no result shown; ! = not active in a repeat; [ ] = remark or other dose. Unless noted, calls come from the whole dose curve; as a rule, active = well fitted curve in the direction sought with a large enough effect; inconclusive = small, poorly fitted or top-dose-only effect, or another doubt; inactive = no such curve, though single readings can be large; an effect the other way counts as inactive or inconclusive.

SMILES | SNCA viab count | IP6K1 inh | KDM5B inhibitor | SNCA expr inh
CNC(=O)c1cc2cc(-c3c(C)noc3C)nc(-c3cccc(CO)c3)c2o1 | -9.6%[87.6 µM] | -0.1 | 35.5µM* | 71.8%[87.6 µM]
O=C(O)Cn1ccc2cc(OCC3CCN(C(=O)C4CCCC4)CC3)cnc21 | 4.1%[87.6 µM] | -0.7 | 35.5µM* | -12.0%[87.6 µM]
O=C(Nc1ccc(O)cc1)c1csc(NC2CC2)n1 | . | . | i | .
CCC1CCc2c(sc(NC(=O)COCC(=O)O)c2C(=O)Nc2ccccc2C)C1 (stereo not drawn) | . | . | i | .
CCCN(Cc1nnc(-c2ccccc2Cl)o1)C(=O)c1cccc(S(=O)(=O)N(C)C)c1 | . | . | i | .
CC(C)c1noc(-c2cccn3c(CNC(=O)c4ccc(F)c(F)c4)nnc23)n1 | -1.9% | 3.9 | 11.2µM* | -14.4%
COC(=O)CNC(=O)c1nc(-c2ccccc2OC)c2ccccn12 | 2.5% | 12.5 | 89.1µM* | 63.2%
O=C(NCc1nnc2cc(-c3nc(C4CC4)no3)ccn12)c1nccc2ccccc12 | 4.9% | 6.0 | 28.2µM* | -12.7%
COc1ccc(CCC(=O)N[C@@H]2CN(c3ncccn3)C[C@H]2CN(C)C)cc1 | 0.3% | -1.1 | 22.4µM* | -13.8%
CCc1nc2c(=O)n(CC(=O)NC(C)c3ccccc3)nc(C)c2s1 (stereo not drawn) | 2.6% | 17.6 | i | -15.7%
Cc1cn2nc(C(=O)NC3CCCCCC3)cc2c(N2CCCC2)n1 | 17.8% | 10.2 | 6.31µM* | 18.4%
Cc1cccc(-c2noc(CSc3n[nH]c(=O)c4cc(-c5ccco5)nn34)n2)c1 | . | . | i | .
Cc1cc(C)c(CNC(=O)c2nc(-c3cnn(C)c3)cc3c2ccn3C)c(=O)[nH]1 | 3.8%[87.6 µM] | 4.4 | 22.4µM* | 4.3%[87.6 µM]
CC(C)N(Cc1cccc(Cl)c1)S(=O)(=O)c1cnn(C)c1 | . | . | i | .
Cc1noc(C)c1-c1cc2cc(CO)oc2c(-c2ccccc2)n1 | 11.6%[87.6 µM] | -22.5 | ? | 35.1%[87.6 µM]
CN(C)c1ccc(CN2CCNc3cnc(-c4ccccc4)cc3C2)cc1 | -13.2%[87.6 µM] | -13.6 | ? | 29.1%[87.6 µM]
CC1(c2ccccc2)N(Cc2ccccc2)C(=O)OC12CCN(C(=O)Cc1ccc(O)cc1)CC2 (stereo not drawn) | -21.0% | 9.1 | ? | -10.8%
Cc1ccc(-c2cn3c(n2)CO[C@@H](CNC(=O)c2ccccc2)C3)cc1 | -4.9%[87.6 µM] | 14.9 | 31.6µM* | 40.8%[87.6 µM]
CC1(COc2ccccc2)COc2ccc(C(=O)NCCOc3ccccc3)cc2N1 (stereo not drawn) | -25.5%[87.6 µM] | 1.9 | 39.8µM* | ?
S=C(NC1CCCCC1)NC1CCSc2ccccc21 (stereo not drawn) | . | . | i | .
C#CCNC(=O)CN1CCN(C(=O)c2ccc(F)cc2)CC1 | . | . | i | .
COCc1ccc2c(c1)c(OC(C)(C)C(N)=O)nn2CCC(C)C | 3.0%[87.6 µM] | -10.5 | 31.6µM* | -5.1%[87.6 µM]
N#Cc1c(-c2ccc(Cl)cc2Cl)csc1N | . | . | i | .
Cc1ccc2nc(C3CCCN(Cc4ccccc4)C3)[nH]c(=O)c2c1 (stereo not drawn) | -4.1%[87.6 µM] | 2.6 | i | -5.5%[87.6 µM]
CN(C)C[C@@H]1CN(C)C[C@H]1NC(=O)c1ccccc1C(F)(F)F | 6.6% | -11.3 | i | -10.7%
SMILES | SNCA viab count | IP6K1 inh | KDM5B inhibitor | SNCA expr inh
N#Cc1cccnc1N1CCN(Cc2ccc(F)c(F)c2)C(CCO)C1 (stereo not drawn) | -7.4% | 29.5 | 12.6µM* | -23.2%
c1coc(-c2nc3ccncc3[nH]2)c1 | -8.4%[87.6 µM] | 23.0 | 31.6µM*! | 16.4%[87.6 µM]
O=C1Nc2ccc(-c3ccccc3)cc2C(=O)N2CCN(C(=O)c3cccc(F)c3)C[C@H]12 | -1.0%[87.6 µM] | -6.1 | 28.2µM* | 2.9%[87.6 µM]
COc1ccc(-c2cc(N3CCCC(NC(=O)c4sccc4C)C3)n[nH]2)cc1 (stereo not drawn) | ? | 0.0 | ? | 21.0%
CCn1cc(Cl)c(C(=O)N2CCc3c(nc4cc(-c5ccccc5)[nH]n4c3=O)C2)n1 | 13.8% | 26.1 | 25.1µM* | -0.5%
COCCNC(=O)c1ccc2nnc(Cc3ccco3)n2c1 | 4.5%[87.6 µM] | 1.4 | . | 2.7%[87.6 µM]
Cc1cc(=O)[nH]c(NCCNc2nccc(-c3cccnc3)n2)n1 | 2.2% | 25.6 | 31.6µM* | 1.0%
CCOC(=O)N1CCN(S(=O)(=O)c2ccc(OCC)c(C)c2)CC1 | . | . | i | .
CC(C)Oc1ccc(C(=O)Oc2ccc(C#N)cc2)cc1 | . | . | i | .
Cc1cccc(C(=O)Nc2ccc3nc(SCC(=O)N4CCOCC4)sc3c2)c1 | . | . | i | .
COc1ccc(CN2CCNc3cnc(Nc4ccccc4)cc3C2)cn1 | -8.9%[87.6 µM] | -18.5 | 35.5µM* | -5.1%[87.6 µM]
CCN(CC)CCOc1ccc(Nc2ncc3cc(-c4c(Cl)cccc4Cl)c(=O)n(C)c3n2)cc1 | ? | . | . | 3.04µM*
Cn1ncc2c(C(=O)NCc3cccc(Cl)c3)cc(-c3ccc(Cl)cc3Cl)nc21 | 20.4% | 11.8 | . | -11.5%
COc1ccc(CN2CC(COc3ccc(OC)cc3)Oc3ncccc3C2=O)cc1 (stereo not drawn) | . | 2.6 | . | .
Cc1cn2nc(C(=O)NCc3ccccc3Cl)cc2c(N2CCCC2)n1 | -2.5% | 2.2 | i | 13.5%
CCOC(=O)c1cc(-c2ccc(C)cc2)n(CCC(=O)Nc2nc3c(C)cccc3s2)c1C | -11.4% | 5.4 | ? | 14.1µM*
CCn1cc(CN2CCC3(CC2)CN(C)CC3COC)cn1 (stereo not drawn) | -24.9% | 17.3 | 25.1µM* | 6.5%
Cn1c(=O)c2c(nc(SCCCc3ccccc3)n2Cc2ccccc2)n(C)c1=O | . | . | i | .
N#Cc1ccc(NC2CC(c3cc(N4CCC(O)C4)ncn3)C2)nc1 (stereo not drawn) | 4.0% | -8.8 | 31.6µM* | 3.1%
CC(C)c1noc(-c2cn(C3CCN(C(=O)c4cccc5[nH]ccc45)CC3)nn2)n1 | 3.4% | 12.3 | 28.2µM* | -9.1%
O=C(NCc1ccccc1F)c1ccc(-c2ccc(N3CCSCC3)nc2)cc1 | 6.2% | 14.0 | 17.8µM* | 40.2%
CCOC(=O)C(C)N1C(=O)S/C(=C/c2ccc(Cl)s2)C1=O (stereo not drawn) | . | . | i | .
COc1ccccc1CNC(=O)CCC[C@H]1NC[C@@H]2C[C@H]1CN(Cc1ccccc1)C2 | -13.2% | -14.7 | 4.47µM* | 7.9%
Cc1cccc(CNC(=O)c2cc3c(N(C)Cc4ccccc4)nc(C)cn3n2)c1 | -0.2% | -8.7 | 25.1µM* | -14.2%
CC(=O)c1cccc(S(=O)(=O)NCCc2csc3nc(-c4ccc(F)cc4)nn23)c1 | 31.6µM* | 5.0 | i | -12.4%
SMILES | SNCA viab count | IP6K1 inh | KDM5B inhibitor | SNCA expr inh
CCc1noc(-c2ccn3c(CNC(=O)Cc4cccc(OC)c4)nnc3c2)n1 | -12.1% | 11.6 | 22.4µM* | 6.4%
C[S+](=O)([O-])c1ccc(-c2nc(C(=O)NCCc3ccc(Cl)cc3)n3ccncc23)cc1 | 5.2% | -6.2 | 79.4µM* | -14.5%
COc1ccccc1Nc1nc(-c2ccc3c(c2)CCC(=O)N3)cs1 | . | . | i | .
COc1cc(N2C(=O)CSC23C(=O)N(C)c2ccccc23)cc(OC)c1OC (stereo not drawn) | -0.9% | 6.2 | i | 2.1%
CCn1cnnc1CC1CCN(C(=O)c2cc(-c3ccc(C)c(C)c3)nc3ccccc23)CC1 | -16.3% | 0.0 | 28.2µM* | 43.6%
Cc1ccsc1C(=O)NCC1Cn2cccc2CN1C (stereo not drawn) | 12.0% | -8.2 | 31.6µM* | 39.9%
O=Cc1ccc(-c2ccc(F)cc2)cc1 | 6.4%[87.6 µM] | -12.0 | 89.1µM* | 38.2%[87.6 µM]
Cc1ccc(-c2ccc3nnc(CNC(=O)c4cc(Cl)ccc4F)n3n2)cc1 | -8.4% | -1.5 | 28.2µM* | -8.5%

Assay outcomes (PubChem)
